# Results published in ChEMBL document CHEMBL4513216, “Probing the Open Global Health Chemical Diversity Library for Multistage-Active Starting Points for Next-Generation Antimalarials” (ACS Infect Dis, 2020).
# The campaign covered roughly 69,000 compounds. About 8,600 (12%) showed an effect of 50% or more. This is one part of a sample in which strong results are shown more often than they occur.
# System: Plasmodium berghei
# Test: Screen against P. berghei liver stage (PbLuc), transformed with Luciferase, at 10uM
# Assay type: functional, HepG2
# Conditions: tested at 10 uM
row,Structure (SMILES),INHIBITION [%]
1,CC(C)c1nc(N2CCC(N3CCSCC3)CC2)c2cnn(C)c2n1,21.1
2,Cc1ccccc1OC1CN(Cc2c(C)nc3ccccn23)C1,91.8
3,CC(C)N(C)C(=O)C1=NOC2(CCN(C(=O)c3cccn3C)C2)C1 (centres undefined),13.3
4,CC(NC(=O)CN(C)C(C)C)c1ccc(Oc2cccnc2)c(F)c1 (centres undefined),23.5
5,C=C(C)COc1cccc(C(=O)N2CCC(O)(c3ccccc3)CC2)c1,65.6
6,O=C(O)C1(Cc2ccc(Cl)cc2)CCN(c2ncccc2F)CC1,52
7,NC(=O)c1cccc(CCNC(=O)N2CCCC2)c1,58.1
8,CC[C@@H](Cn1ncc2ccccc2c1=O)NC(=O)c1cnc(C)cn1,-20.6
9,COc1ccc(CN2CC(O)CN(C(=O)C3CCC3)CC2=O)cc1 (centres undefined),41.1
10,CCc1nc(C2CCCN2Cc2nnc(CC)o2)no1 (centres undefined),-0.219
11,COc1cc(COCC2CCN(Cc3cccnc3)CC2)cc(OC)c1,5.11
12,Cc1nc(N2CCN(C(=O)c3cccnc3)CC2)cc(-n2cccc2)n1,32.4
13,CCC[C@H]1CN(S(C)(=O)=O)C[C@@H]1NC(=O)CCOCC,27.6
14,c1cnnc(N2CCCC2CNCc2cscn2)c1 (centres undefined),-56.1835
15,CCN(CC1CN(Cc2nccn2CC)CCO1)c1cccnn1 (centres undefined),41.4
16,CC(C)c1nnc2n1CC(CNCc1nc3ccccc3o1)CC2 (centres undefined),13
17,CC(C)c1csc(C(=O)N2CCCC(Cn3cc(CO)nn3)C2)n1 (centres undefined),40.3
18,CN(CCCc1n[nH]c(N)c1C#N)C(=O)Nc1cc(Cl)cc(Cl)c1,63.7
19,Cc1ncc(-c2ccnc(NC3CC3)n2)c(-c2cccnc2)n1,2.6
20,CCCS(=O)(=O)N1CCC2(CN(c3cnn(C)c3)C(=O)CN2C)C1 (centres undefined),21.6
21,Cc1nc(CN(CCS(C)(=O)=O)C(C)(C)C)no1,12.9
22,COC(=O)CCC(=O)N1CCC2(CN(Cc3ccc(Cl)cc3)C2)C1,-26.1

row,Structure (SMILES),INHIBITION [%]
1,CC1CCCCN1Cc1nc(Cc2ccccc2)no1 (centres undefined),20.2
2,c1ccc(-n2cc(CN3CCCC3Cn3cncn3)nn2)cc1 (centres undefined),50.3
3,COc1coc(CN2CCCC(CCc3ccc(F)c(F)c3)C2)cc1=O (centres undefined),63.6
4,COc1ccc(Cc2noc(C3=NN(C)C(=O)CC3)n2)cc1OC,53.8
5,CCc1cc(C(=O)N2CCCC2c2nc(C)c(CC)c(O)n2)on1 (centres undefined),-21.4
6,Cn1c(Cn2ccnc2)nnc1C1CCN(C(=O)c2cccnc2)CC1,-27.4
7,CCCn1cc(-c2cc(-c3ccoc3)c(C#N)c(N)n2)c(C)n1,-24
8,O=C(NCc1ccc(Cl)s1)c1ccc(N2CCOC2=O)cc1,72.2
9,CC(O)(CNC(=O)c1cccnc1-n1cccn1)c1ccsc1 (centres undefined),61.1
10,CN(C)C(=O)CCS(=O)(=O)Cc1cc(Cl)c2c(c1)OCCO2,54.4
11,CC(=O)Nc1nc(C(=O)NCc2ccc(N3CCOCC3)nc2)cs1,19.4
12,Cc1ccnn1CC(=O)N(C)Cc1ccc(-n2cccn2)cc1,21.8
13,O=C(Nc1ccccc1-c1ccccc1)NC1CCC2(C1)OCCO2 (centres undefined),-6.67
14,Cc1cccc(N2CCc3ncnc(C4CC4)c3CC2)n1,-11.6
15,Cc1cc(C)n(-c2nc(C(=O)NCCN3CCC(C)CC3)cs2)n1,61
16,Fc1cccc(-c2nc(CN3CCCC3Cn3cccn3)co2)c1 (centres undefined),-14.6
17,O=C(NCC1CCCCO1)c1cc(Cn2cnc3ccccc32)[nH]n1 (centres undefined),31.4
18,CC(C)(C)NC(=O)[C@@H]1CNC[C@]12Cc1ccccc1C(=O)N2,24.2
19,CCN1C(=O)CCC12CCCN(CCc1ccccc1)C2 (centres undefined),0.112
20,Cc1nccn1-c1ccc(CNC(=O)c2ccc[nH]2)cn1,10.5
21,Cc1ccc(C(=O)NCCS(=O)(=O)N2CCSCC2)n1C,-28.9
22,Cn1cc2ncn(CCNc3cccnc3)c(=O)c2n1,31.6

row,Structure (SMILES),INHIBITION [%]
1,CC(c1cccnc1)N1CCN(CCO)CC1 (centres undefined),60
2,Cc1csc(NC(=O)CN2CCCC(Cn3nc(C)nc3C)C2)n1 (centres undefined),0.4
3,c1ccc2oc(C3CCN(Cc4ncon4)CC3)nc2c1,15.2
4,Cc1cc(-c2cnc(NCc3ccccn3)nc2C(C)C)on1,24.4
5,CCN(Cc1nonc1C)C(=O)c1cc(C(F)(F)F)nn1C,29.9
6,N#Cc1cccc(CS(=O)(=O)NCCC(O)c2ccccc2)c1 (centres undefined),24.5
7,CCCc1nc(NCCCOC)c2c(n1)c(C)nn2CC,29.18
8,COc1ncccc1C(=O)N1CCCC(n2ccnc2)C1 (centres undefined),-5
9,CC(C)N1CCO[C@@H]2CN(C(=O)NCc3ccccc3)CC[C@@H]2C1,32.1
10,CN(C)CCN1C(=O)CCC12CCCN(C(=O)C1CC=CC1)CC2 (centres undefined),-38.1
11,Cc1cnn(CC2CCCN2C(=O)c2sccc2-n2cnnn2)c1 (centres undefined),-29.1
12,COCCCN1CCN([C@@H]2c3ccccc3C3(CCNCC3)[C@H]2O)CC1,58.1
13,C[C@@H]1CN(C(=O)c2cccc(F)c2)C[C@]12CCN(c1ccsc1)C2=O,50.9
14,Cc1ccc(C)c2c(C)c(C(=O)NCCCn3ccnn3)[nH]c12,47.2
15,Cc1ccc(NC(=O)c2ncc(C(N)=O)cc2Cl)cc1F,-10.8
16,CCOc1ccc(C(=O)N2CCN(c3nccn3C)CC2)cc1,14.3
17,CCCn1c(C)c(CC(=O)NC(C)(C)CO)c2c1CC(C)(C)CC2=O,4.25
18,Cc1oncc1C(=O)N1CC[C@H]2[C@@H]1CCC(=O)N2CC1CC1,55.4
19,CN(Cc1ccncc1)C1CC2(CCN(Cc3ccccn3)CC2)C1,28.7
20,c1ccc(Cc2nc(C3CC3)nn2-c2ccc3c(c2)OCCO3)nc1,-52.4
21,Cc1ccccc1C1CN(c2cnn(C)c(=O)c2Cl)CCO1 (centres undefined),-3.35
22,CN1CCC(Cc2cc(Nc3ncccn3)ncn2)CC1,62.6

row,Structure (SMILES),INHIBITION [%]
1,CCS(=O)(=O)N1CCC2(CC1)CN(Cc1ccccn1)C(=O)CO2,35.8
2,Cc1ccc(C(=O)N2CCOC3(CCCC3)C2)c(=O)[nH]1,51.7
3,COc1ccc(-n2cnnc2SCC(C)(C)O)cn1,1.28
4,CC(=O)Nc1nc(C(=O)N2CCCC2c2noc(C(C)C)n2)cs1 (centres undefined),40.9
5,COC(=O)CNC(=O)CSCc1nc(O)c2c(C)c(C)sc2n1,22.1
6,CN(c1cccnn1)[C@@H]1CC[C@@H]2CN(Cc3ccccc3C(=O)O)C[C@@H]21,19.65
7,O=C(NCc1ccccc1F)NCC(O)c1cccc(F)c1 (centres undefined),-24.3
8,O=C(NCC(CO)Cc1ccc(Cl)cc1)c1ccncc1F (centres undefined),-11.1
9,COC(=O)Cn1c(=O)[nH]c2cn(-c3ccc(Cl)cc3)c(=O)n21,0.547
10,CCS(=O)(=O)N1CCCC2(CCCN2Cc2cccc(F)c2)C1 (centres undefined),-22.1
11,CN(c1nc(Cn2cc(Br)ccc2=O)cs1)C1CC1,0
12,Cc1cc(N2CC(c3n[nH]c4nccnc34)C2)ncn1,18.3
13,O=C(NC1CC1)[C@@H]1C[C@@H]2CCN(Cc3ccccc3)C[C@H]2O1,29.9
14,CCN(Cc1ccoc1)C(=O)C1CN(C(=O)OC(C)(C)C)C1,-26.7
15,NC1CCCc2c1cnn2-c1cc(F)cc(F)c1 (centres undefined),-19.1
16,Cc1ncsc1CN1CCOC(C)(C(=O)N2CCOCC2)C1 (centres undefined),-3.94
17,c1ccc(CN2CCCC3(CCN(Cc4cccs4)C3)C2)nc1 (centres undefined),21.1
18,COCCNC(=O)CN(C)C(C)c1nc(C)no1 (centres undefined),58.5
19,O=C(NCC1CC1)C1CN(C(=O)Nc2ccccc2)CC12CCOCC2 (centres undefined),19.4
20,CC(NC(=O)c1ccc(C#N)cn1)C1(N2CCOCC2)CCCC1 (centres undefined),37.1
21,Cn1nc(C(=O)NC2CCCCC2)cc1NC(=O)C1CC1,53.5
22,COc1ccc(C2=CCN(C(=O)CN(C)S(C)(=O)=O)CC2)cc1,-11.4

row,Structure (SMILES),INHIBITION [%]
1,COc1nc2cc(C)ccc2cc1CN(C)Cc1cc(C)[nH]n1,36.1
2,COc1ccccc1C1(CNc2nnc(C)c(C)c2C#N)CCOCC1,-10.2
3,Cn1cc(CN2CCCC3(CCN(Cc4ccncc4)C3=O)C2)cn1 (centres undefined),43.1
4,CC(C)C(=O)Nc1cc(C(C)(C)C)nn1-c1ccccn1,-6.94
5,O=C(NCc1cccs1)[C@H]1CC[C@@H]2[C@@H](CCN2c2ncccn2)O1,-50.8
6,CCC(CNC1CCN(C(=O)N(C)C)CC1)Oc1ccccc1C (centres undefined),18.2
7,CCCc1noc(CS(=O)(=O)CC(=O)NC(C)CCC)n1 (centres undefined),58.3
8,CCS(=O)(=O)N1CCN(Cc2cccnc2)c2nc(C)ccc2C1,38.1
9,COc1cc2c(cc1CN1CCc3sccc3C1C)OCCO2 (centres undefined),40.6
10,COCC(=O)NCc1cc(=O)n2c(n1)CN(C)CCC2,59.3
11,O=S1(=O)NC(c2ccnc(N3CCCC3)n2)=Nc2ccccc21,33.2
12,O=C(NCCCn1ccnc1)N1CCCC1c1ccncc1 (centres undefined),37
13,CCN(Cc1noc(CC(C)C)n1)Cc1ccccc1Cl,50.8
14,Cc1ccc(NC(=O)Nc2cnc(N3CCN(C)CC3)nc2)c(Cl)c1,57.6
15,CC(C)(C)OC(=O)N1CCN(c2ccc(F)cc2)CC1C(=O)O (centres undefined),-5.8
16,CCn1nc(NC(=O)Cn2ccc(C(C)=O)n2)c2ccccc21,7.38
17,CC(C)c1nc(CN(C)C(=O)C(O)c2ccc(Cl)cc2)cs1 (centres undefined),-15.6
18,Cc1ccc(CN2CC[C@H]3OCC[C@@]3(C(=O)N3CCCO3)C2)o1,0.618
19,O=C(c1cc(Cl)c2c(c1)OCO2)N1CCN(c2ncccn2)CC1,15.4
20,Cn1ncc2c(=O)[nH]c(CN3CCCC3Cc3ccccc3)nc21 (centres undefined),24
21,CC(C)(C)c1ncc(CNCC2CCCn3ccnc32)s1 (centres undefined),-7.66
